Assay results taken from PubChem BioAssay AID1347426 (Functional Genomics Laboratory (NCATS/FGL), 2020).
Out of some 31,000 sequences screened, about 1,400 (4.5%) were called active. The entries come from a sample that favours actives as a whole. Values without a mark were called inactive.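 How the source made its calls: active means median seed-adjusted z-score above 1 or below -1; inactive means the rest.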

Test: Novel Modifiers of Survival Motor Neuron (SMN) Protein: Gene Identification via Genome-wide siRNA Screen;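 further: luminescence tracks full-length SMN protein made from the SMN2 reporter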
Settings: HEK293T SMN2-luciferase reporter, siRNA knockdown, 72 h; actives lie on both sides
Outline: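 Genome-wide siRNA screen (10418 genes, 3 siRNAs each, 1 pmol per well) by reverse transfection in HEK293T cells stably carrying an SMN2-luciferase reporter; luminescence after 72 hours, normalized to negative-control siRNA, log10-transformed, MAD-scored.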

| Sequence | median seed-adjusted z-score |
| --- | --- |
| GGAUAGUAUGAAUGAUCAATT against SRP54 | 0.203 |
| CGAUUAGUGUCAAAGGCUUTT against MMP7 | 0.0315 |
| GUACCUUUUCCAAACCAAATT against SETD8 | -1.52 (active) |
| GAUCCAAAGUAACUAAACATT against HMGN3 | -0.182 |
| GGAAAGUUGAUUUUUAUGATT against MS4A6E | -0.341 |
| CUUUUGCCUGUAGCCCAUATT against GCS1 | 0.819 |
| GGGAAGGUGUUACAGGCUATT against FAM62A | -0.34 |
| CUUUUGACGUGAACGAUGATT against ORM1 | 0.206 |
| GCAUGUUCCAGAUCUAUCATT against DRD5 | -0.18 |
| GGCCCAUAUUCAUCUGCUATT against STYX | 0.694 |
| GUGUGAAGGUAGACCGUGATT against SPATA20 | 0 |
| AACUCGCUGUUGUACCUGATT against CPSF1 | 3.29 (active) |
| GGAAUACAGUGACGACAAATT against ING5 | -0.193 |
| CAACAACAGGUAUGAGAUATT against ACCN2 | -0.597 |
| AGCCUGCGGUUUUCUGUAUTT against SYT12 | -0.329 |
| CAACUUUCAGAUCAGUGAATT against ARD1A | -1.05 (active) |
| CAACUGCAGCAGAUUCUAATT against MNAT1 | -0.335 |
| GGACCAUUUAGAGAAGGUUTT against WARS2 | 0.21 |
| GCUGUGCCUUAUAACCGAATT against LRRK2 | -0.671 |
| GGAGUGUGCUGAAGACCUATT against GFER | 0.402 |
| CGAAAAGUCUCACAGUGGATT against ZNF563 | 0.00283 |
| CGACAUCAGCUGAUAAUCATT against NPY1R | 0.76 |

| Sequence | median seed-adjusted z-score |
| --- | --- |
| GAAUGAAUUCUCUACUCUATT against ERBB3 | -0.561 |
| GGGCAGAAUUGGAAUGCGATT against CNTNAP4 | -0.414 |
| GCCUGUCCCAGACCAUUGATT against KLC4 | 0 |
| CAGUUCCAGAUGAACCAUATT against DHDDS | 0.0122 |
| GGCCGUCAGUAAUACAUCUTT against ZBTB33 | 0.164 |
| GAAGAGAUAUUUACACCUUTT against CD47 | 0.0241 |
| GCAGAUCCAUCAACUACGATT against UBR4 | 0.602 |
| GGAUUGCUUCUGACUCCGATT against ELK3 | -0.16 |
| GACUGAUCCCUCUACUUCATT against SNTG1 | 0.167 |
| GGAAUAGAACAAUUGAAAATT against ZDHHC3 | 0.229 |
| CCAACUCGGCAAAACCGUUTT against NDUFS3 | -0.54 |
| GACCCGCGAUUAAACCUCATT against CHST1 | 0.181 |
| CAAGGUCAUUAAUAAGGAUTT against CST5 | 0.466 |
| GCAAUUACAUGAGCGAGCATT against PLK1 | -2.57 (active) |
| CCCUCAAUUUGGUCUGUUUTT against SPINK2 | -0.431 |
| GAGAAAUCGUGCUCAGUUATT against CNOT8 | 0.375 |
| GGAUCCUAUUGAGAGGCUATT against HS2ST1 | 0.421 |
| GGUUCACUUUGAUAGUACUTT against CLCA4 | 0.186 |
| GGGAUAAGCAGAUAGAAGATT against MYST2 | -1.46 (active) |
| CUCUGGUAGAAUCCAAUUATT against GIN1 | -0.0585 |
| CAACCCAGCCCAUCCCAAATT against PDK2 | -0.481 |
| GAUCAUUGCUGGGAAUCUATT against GPR52 | -1.17 (active) |

| Sequence | median seed-adjusted z-score |
| --- | --- |
| CUGUUGAAAUGUAAAACGATT against VNN1 | 0.549 |
| GCAGCUUCAUAACCGAAGATT against PARP1 | -0.0913 |
| AUACGGCUCUAACAGAUUATT against DBI | 0.0661 |
| GCACAUGUUUGGAGGAUUUTT against ZNRF2 | 0 |
| GAAAUCAGCCUAUGGUUUATT against NME2 | -0.0728 |
| GGCAUGAAUUUGAACUGUATT against CA8 | 0.172 |
| GGCAUUAUCUGGAUCACUUTT against PATE1 | 1.21 (active) |
| CAUGGUCACUGCUAGUGUATT against MBOAT1 | -1.22 (active) |
| GGCCUUACCCUAAAUCGAATT against RARB | 0.409 |
| CAGUGAAGCUAUCAAGUUATT against PSMA8 | 0.407 |
| GGACGACUGCAGCAAGUUUTT against ATP2A3 | -0.28 |
| GCAUGGGAAUCAUUGUGCUTT against PPIL1 | 0.166 |
| GCCGCUUUCGGAAUAAGAUTT against DGKZ | 0 |
| GCUUACGGCUUGUACCUGATT against SFRS17A | -0.389 |
| ACAUGACCAUGGAAGCUGATT against HIPK4 | 0 |
| CCUUCUCAACAUAGGAUAATT against ZNF257 | 0.306 |
| GGAUUCACACGGGAAUUAATT against ZNF649 | 0.259 |
| GAAUAACCGUUGGUUUAAUTT against U2AF1 | 2.08 (active) |
| CGAGUGUCUUCACUACAAATT against IL3RA | -0.951 |
| GAAUUUUGAUGUCAUACGATT against DTNB | -0.142 |
| CAUCAGGAAUGGAAUUACATT against SKIL | -0.868 |
| CAAUCCUGUAUCUACCGUATT against OVCH1 | 0.0211 |

| Sequence | median seed-adjusted z-score |
| --- | --- |
| CAGAGGUACUCCACGCAGATT against BHLHA15 | -0.199 |
| CAACGAUGGUGUACUACAATT against ABCC9 | 0.376 |
| AGAACAAAGACCUAAUGGATT against TNNT3 | -0.293 |
| GGAAGAAAAUAGUGCUGCATT against BARX1 | 1.63 (active) |
| UGCUCAGCAGUACAACGUATT against SYN1 | -0.458 |
| CCGGGUUAAUUACCACCUUTT against MTHFR | 0 |
| CACUAAGAGAAAAUCUGAATT against GALNT13 | -0.0149 |
| GCUUUAACGUGUCUGUGCATT against SLC25A5 | -0.0501 |
| CGAAGUUCACUAUCGAACATT against DNAH11 | 0.104 |
| CCUCAUGUCGGGCAUCUUATT against EGR4 | 0 |
| GAGUCGCUUUAGCUCCGAATT against XPNPEP2 | -0.158 |
| UCAACCCUCUGAUAGAAGATT against EID2 | -1.04 (active) |
| CAAUUACGAAUAGAAUUGATT against WEE1 | -4.05 (active) |
| CAAGUGUCUAUGUAACGAATT against FBN2 | 0.373 |
| GAAGCUACAGAAUCUGGAATT against ARFGAP2 | 0.0672 |
| CCUUUACUACGUGUGCACATT against POLR2I | -3.27 (active) |
| GCGACCCUGUUAUUCUGUATT against TM9SF1 | 0.14 |
| CGAGAGUAAUUUGAAGAAUTT against SIGMAR1 | -1.4 (active) |
| UGCUGACCCUAAUCCCUUATT against ETV2 | 0 |
| CUGUGGUCUCUGUCUCUUATT against GPR75 | 0 |
| CAGUCACUGCACUACAGAATT against ATF7 | 0.903 |
| UGUGGAUCUGCUUACCAAATT against ZFAND2B | 0 |

| Sequence | median seed-adjusted z-score |
| --- | --- |
| AAGGAGCAGUGGAUACUGATT against MST1 | -1.47 (active) |
| AGAAUCGUGUGGAAAAAGATT against PARK7 | -0.357 |
| GCGCAGCCUUUAGAGGAUATT against UBE2J1 | -1.2 (active) |
| CAUUGUGAGCUAUAACGAUTT against CDH10 | 0 |
| GGAGAAUGGUUCGACUGUUTT against CKAP5 | -1.87 (active) |
| AGACCUAGCUUUAGCACAATT against ZFAND2B | 0 |
| CAACCAAAGUCGAAUAUGATT against PLK1 | -2.57 (active) |
| GGUGUUGAGUUUCUGCAAATT against CHMP1A | 0 |
| GAACAUUGGUGACUAUAUUTT against GRIP2 | -0.0256 |
| GGAUGGCAGGGAUUCCGAATT against ZNF213 | 1.37 (active) |
| CGAAAGGAGUCUUCACCAATT against PRDX6 | -0.0302 |
| AGCUGGGCUUUAUCGUGGATT against P2RX2 | 0.0454 |
| GGUUGUAGAGUUGAAAGUUTT against UBE2O | 0.125 |
| GGAAUGCAAUUCUCAGAGATT against LCN2 | 0.123 |
| GGCUCAUUUUCGCCCUGUATT against CHP2 | 0.364 |
| GCUCGUAAGAGUGCAAGUATT against USPL1 | -1.87 (active) |
| CAAGCUUGUUAACAUCAAATT against NPVF | 0.588 |
| GCAUGACGACUGAACUGAUTT against MDH1B | -1.13 (active) |
| CCCUGACUCUUGGAUAUGATT against MEOX1 | 0.0171 |
| GUACCUAAGUUGGAGCUGATT against TRPT1 | -0.671 |
| AGAGCGGUCUGACAGUGGATT against NUDT1 | -0.175 |
